Drawing on PubChem BioAssay (NCATS), this text covers Potency and viability for 8 compounds.

Structures are written as SMILES. Records with an inconclusive call do not appear. Activity calls are given as the source filed them. Calls come from the whole dose curve; as a rule, active = well fitted curve in the direction sought with a large enough effect; inconclusive = small, poorly fitted or top-dose-only effect, or another doubt; inactive = no such curve, though single readings can be large; an effect the other way counts as inactive or inconclusive.

The nature of assay [1]: Quantitative High-Throughput drug screen in 47 multiple myeloma cell lines against the NCATS MIPE library collection: Karpas620_DSMZ cell viability assay (AID 1918959). Note: nearly all actives have a fitted effect of over 30% in size. Note: potency is the fitted concentration of half-maximal effect. In a few lines: (§1)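 Steps: seed 500 cells per well; pin-transfer MIPE 4.0 library; incubate 48 h at 37C, 5% CO2, humidified; add CellTiter-Glo, 5 min room temperature; read luminescence.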
Assay [2] is described as follows: Quantitative High-Throughput drug screen in 47 multiple myeloma cell lines against the NCATS MIPE library collection: JIM3_ECACC cell viability assay (AID 1918963; note: nearly all actives have a fitted effect of over 35% in size; note: potency is the fitted concentration of half-maximal effect). In a few lines: as §1
The nature of assay [3]: Quantitative High-Throughput drug screen in 47 multiple myeloma cell lines against the NCATS MIPE library collection: INA6_PLB cell viability assay (AID 1918965; note: nearly all actives have a fitted effect of over 55% in size). In a few lines: (§2)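 CellTiter-Glo luminescence (ATP) after 48 h compound exposure, 37C/5% CO2; 500 cells/well; MIPE 4.0 approved/investigational drugs pinned in; DMSO = 100%, media only = 0% viability.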
Assay [4] can be described thus: Quantitative High-Throughput drug screen in 47 multiple myeloma cell lines against the NCATS MIPE library collection: Karpas25_ECACC cell viability assay (AID 1918968; note: nearly all actives have a fitted effect of over 35% in size; note: potency is the fitted concentration of half-maximal effect). An outline of the steps:
(§3)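 Inhibition of cell viability is measured here. Each line was plated at 500 cells per well, treated with MIPE 4.0 drugs, kept 48 hours at 37C, then assayed for ATP content by CellTiter-Glo luminescence.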

Assay [5] in a line: Quantitative High-Throughput drug screen in 47 multiple myeloma cell lines against the NCATS MIPE library collection: KMS12BM_JCRB cell viability assay (AID 1918971). Note: nearly all actives have a fitted effect of over 35% in size. Note: potency is the fitted concentration of half-maximal effect. In a few lines: (§4)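 Viability readout: CellTiter-Glo luminescence following 5 min room-temperature incubation with reagent. Prior exposure: 48 h, 37C, humidified 5% CO2, 500 cells per well.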
Assay [6] in a line: Quantitative High-Throughput drug screen in 47 multiple myeloma cell lines against the NCATS MIPE library collection: KMS12PE_JCRB cell viability assay (AID 1918972). Note: nearly all actives have a fitted effect of over 30% in size. Note: potency is the fitted concentration of half-maximal effect. In a few lines:
as §2

Assay [7] can be described thus: Quantitative High-Throughput drug screen in 47 multiple myeloma cell lines against the NCATS MIPE library collection: KMS26_JCRB cell viability assay (AID 1918975). Note: nearly all actives have a fitted effect of over 45% in size. An outline of the steps:
as §4

Assay [8] in a line: Quantitative High-Throughput drug screen in 47 multiple myeloma cell lines against the NCATS MIPE library collection: MOLP8_DSMZ cell viability assay (AID 1918977). Note: nearly all actives have a fitted effect of over 45% in size. Note: potency is the fitted concentration of half-maximal effect. In a few lines: (§5)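 500 cells/well; MIPE 4.0 drugs pin-transferred; 48 h, 37C, 5% CO2. CellTiter-Glo, 5 min RT, luminescence. Controls: DMSO 100%, media 0%.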
Assay [9] is described as follows: Quantitative High-Throughput drug screen in 47 multiple myeloma cell lines against the NCATS MIPE library collection: NCIH929_DSMZ cell viability assay (AID 1918978). Note: nearly all actives have a fitted effect of over 35% in size. Note: potency is the fitted concentration of half-maximal effect. In a few lines: as §5
Assay [10] in a line: Quantitative High-Throughput drug screen in 47 multiple myeloma cell lines against the NCATS MIPE library collection: OCIMY1_PLB cell viability assay (AID 1918979). Note: nearly all actives have a fitted effect of over 35% in size. An outline of the steps:
as §5

A short description of assay [11]: Quantitative High-Throughput drug screen in 47 multiple myeloma cell lines against the NCATS MIPE library collection: Karpas417_ECACC cell viability assay (AID 1918961). Note: potency is the fitted concentration of half-maximal effect. The following applies: Karpas417 myeloma viability, CellTiter-Glo ATP luminescence, 48 h; viability (% of DMSO): at 45.8 µM (top of the series). In a few lines:
as §2
(Cellular ATP, detected with luciferase, serves as a proxy for viable cell number.)

A short description of assay [12]: Quantitative High-Throughput drug screen in 47 multiple myeloma cell lines against the NCATS MIPE library collection: MMM1_PLB cell viability assay (AID 1918976). Note: nearly all actives have a fitted effect of over 35% in size. An outline of the steps: as §5
Assay [13] can be described thus: Quantitative High-Throughput drug screen in 47 multiple myeloma cell lines against the NCATS MIPE library collection: KHM11_PLB cell viability assay (AID 1918962). Note: nearly all actives have a fitted effect of over 35% in size. In a few lines: as §1
A short description of assay [14]: Quantitative High-Throughput drug screen in 47 multiple myeloma cell lines against the NCATS MIPE library collection: JIM1_ECACC cell viability assay (AID 1918964; note: potency is the fitted concentration of half-maximal effect). In a few lines: as §3
Assay [15] can be described thus: Quantitative High-Throughput drug screen in 47 multiple myeloma cell lines against the NCATS MIPE library collection: JJN3_DSMZ cell viability assay (AID 1918966; note: potency is the fitted concentration of half-maximal effect; nearly all actives have a fitted effect of over 50% in size). An outline of the steps: as §3
Assay [16] is described as follows: Quantitative High-Throughput drug screen in 47 multiple myeloma cell lines against the NCATS MIPE library collection: KMS20_JCRB cell viability assay (AID 1918973). Note: nearly all actives have a fitted effect of over 45% in size. An outline of the steps:
as §3

Assay [17] can be described thus: Quantitative High-Throughput drug screen in 47 multiple myeloma cell lines against the NCATS MIPE library collection: H1112_PLB cell viability assay (AID 1918967; note: nearly all actives have a fitted effect of over 30% in size). An outline of the steps: as §3
A short description of assay [18]: Quantitative High-Throughput drug screen in 47 multiple myeloma cell lines against the NCATS MIPE library collection: KMS27_JCRB cell viability assay (AID 1918970). Note: nearly all actives have a fitted effect of over 30% in size. Note: potency is the fitted concentration of half-maximal effect. To be noted: KMS27 myeloma cells, CellTiter-Glo ATP viability, 48 h; viability (% of DMSO): at 45.8 µM (top of the series). In a few lines: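 Viability inhibition screen, 48 h compound exposure, luminescent ATP read-out.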

A short description of assay [19]: Quantitative High-Throughput drug screen in 47 multiple myeloma cell lines against the NCATS MIPE library collection: KMS21BM_JCRB cell viability assay (AID 1918974). The following applies: ATP luminescence, 48 h; viability: at 45.8 µM (top of the series). In a few lines:
as §3

As to `CC(=O)N[C@@H]1[C@H](O[C@@H]2c3ccc(c(Cl)c3)Oc3cc4cc(c3O[C@H]3O[C@H](CO)[C@@H](O)[C@H](O)[C@H]3NC(=O)CCCCCCCC(C)C)Oc3ccc(cc3Cl)C[C@H]3NC(=O)[C@H](N)c5ccc(O)c(c5)Oc5cc(O)cc(c5)[C@H](NC3=O)C(=O)N[C@H]4C(=O)N[C@H]3C(=O)N[C@@H]2C(=O)N[C@@H](C(=O)O)c2cc(O)cc(O[C@H]4O[C@H](CO)[C@@H](O)[C@H](O)[C@H]4O)c2-c2cc3ccc2O)O[C@H](CO)[C@@H](O)[C@@H]1O`, the Potency entry in assay [1], in [2], in [3], in assay [4], in [5] and in [6] was “inactive” throughout. Besides, the Potency result in assay [7], in assay [8], in assay [9] and in assay [10] was “inactive” in each case.
As to `COc1ccc(CCC(=O)c2c(O)cc(O[C@@H]3O[C@H](CO)[C@@H](O)[C@H](O)[C@@H]3O[C@@H]3O[C@@H](C)[C@H](O)[C@@H](O)[C@@H]3O)cc2O)cc1O`, the Potency result in assay [1], in assay [11], in [5], in assay [12] and in assay [10] was “inactive” in each case. For the same compound, the Potency in assay [2] was 18.7 µM (active).
With `CC(=O)O[C@]1(C(C)=O)CC[C@H]2[C@@H]3C=C(C)C4=CC(=O)CC[C@]4(C)[C@@H]3CC[C@@]21C`, the Potency is 14.8 µM (active) in assay [1]; 10.5 µM (active) in [14]; 8.33 µM (active) in assay [4]; 9.35 µM (active) in assay [5]; 11.8 µM (active) in [6]; 7.43 µM (active) in [9]. The Potency result in assay [13], in [7] and in assay [10] was “inactive” each time.
Consider `O=C(Nc1ccc(Oc2ccnc3[nH]ccc23)c(F)c1)c1cccn(-c2ccc(F)cc2)c1=O`, for which the Potency result in assay [1], in assay [6], in assay [16] and in assay [10] was “inactive” throughout. For the same compound, the Potency in assay [11] is 0.0047 µM (active); in [15], 20.9 µM (active).
Consider `CC(C)(O)[C@H]1CC[C@@](C)([C@H]2[C@@H](O)C[C@@]3(C)[C@@H]4C[C@H](O[C@@H]5O[C@H](CO)[C@@H](O)[C@H](O)[C@@H]5O)[C@H]5C(C)(C)[C@@H](O[C@@H]6OC[C@@H](O)[C@H](O)[C@@H]6O)CC[C@@]56C[C@@]46CC[C@]23C)O1`, for which the Potency result in assay [1], in assay [13], in assay [2], in assay [14], in [3] and in [17] was “inactive” in each case. Further, the Potency result in [4], in assay [16], in assay [7], in [8] and in assay [9] was “inactive” throughout. Further, the Potency in [15] is 0.418 µM (active).
Take `CC(=O)O[C@H]1C[C@@H]2CC[C@H]3[C@H]4C[C@H]([N+]5(C)CCCCC5)[C@@H](OC(C)=O)[C@@]4(C)CC[C@@H]3[C@@]2(C)C[C@H]1[N+]1(C)CCCCC1`: the Potency result in [1], in assay [2], in assay [14], in assay [17], in assay [4] and in assay [18] was “inactive” in each case. Further, the Potency entry in assay [5], in assay [6], in [8], in assay [9] and in assay [10] was “inactive” throughout.
Consider `OCC(O)C(O)C(O)CO` (centres undefined), for which the Potency result in assay [1], in assay [13], in assay [2], in [17], in [4] and in assay [18] was “inactive” throughout. In addition, the Potency entry in assay [6], in assay [7], in assay [9] and in assay [10] was “inactive” throughout.
In the case of `CCCCC(=O)O[C@]1(C(=O)CO)[C@@H](C)C[C@H]2[C@@H]3CCC4=CC(=O)C=C[C@]4(C)[C@@]3(F)[C@@H](O)C[C@@]21C`, the Potency entry in [1], in assay [13], in assay [2], in assay [5], in assay [9] and in assay [10] was “inactive” throughout. The Potency was 0.0148 µM (active) in [4], 11.8 µM (active) in assay [18] and 0.526 µM (active) in [8]. Further, the viability (usually a read-out of living cells in per cent, often relative to untreated cells) in assay [19] is 131% (active).
